Inhibition data for 104 compounds are collected here from PubChem BioAssay AID488857 (Sanford-Burnham Center for Chemical Genomics, 2010).

Screen size: about 1,400 compounds; about 560 (40%) were called active. The set was probably picked from earlier hits. The list shows a part of the results. A number with no mark means an inactive call.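 How the source made its calls: active means mean inhibition over duplicate tests at 10 µM above 50%; inactive means the rest.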

The test is described as follows: ASC/caspase-1 reporter retest in S. cerevisiae at one dose, specificity check for NALP1 project (AID 488857). The note with it: S. cerevisiae ASC/Caspase-1, beta-galactosidase luminescence, 24 h; at 10 µM; stronger effect = higher value.
For the compound `CC(C)C(NS(=O)(=O)c1ccc2c(c1)oc(=O)n2C)C(=O)N1CCN(C2CCCCC2)CC1` (centres undefined), the inhibition is 34.7%. To `Cn1cc(C(=O)NCc2ccc(F)cc2)c(=O)c2cc(S(=O)(=O)N3CCCCC3)ccc21` belongs 34.4%; to `Cn1c(N)c(C(=O)COC(=O)C2(c3ccc(Cl)cc3)CCCC2)c(=O)n(C)c1=O`, 26.6%.

For `COc1ccc(OC)c(NC(=O)c2sc3nc(Cc4ccccc4)cc(C(F)(F)F)c3c2N)c1`, the inhibition was 40.6%. In the case of `C=CCNC(=S)N/N=C(\C)c1ccccn1`, the inhibition was 90.2% (active). Turning to `O=C(NC1CCCCC1)c1noc2c1CCCCC2`, the inhibition was 71.2% (active). As to `CCOC(=O)c1ccc(N2C(=O)CC(N3CCCC(C)C3)C2=O)cc1` (centres undefined), the inhibition was 49.7%.

In the case of `CSc1nnc(-c2cc3c(s2)-c2ccccc2CC3)o1`, the inhibition is 46.8%. Regarding `O=C(Nc1cccnc1)Nc1ccc2c(c1)OCO2`, the inhibition is 43.5%. `N#CC1=C(N)Oc2n[nH]c(-c3cccs3)c2C1C1CCCCC1` (centres undefined): the inhibition was 46.4%. The same measure for `OCCCN=c1cc(-c2ccccc2)oc2ccc(Cl)cc12`: 49.8%; for `Cc1cc(C)cc(N2C(=O)CC(Sc3ncn[nH]3)C2=O)c1` (centres undefined): 63.5% (active). As for `COC(=O)C1=C(C)NC(C)=C(C(=O)OC)C1c1ccc(OC(=O)c2oc3ccccc3c2C)c(OC)c1`, the inhibition is 25.6%. Take `O=[N+]([O-])c1ccc(N2CCCCC2)cc1`: the inhibition was 39.5%. Take `O=C(CCN1CCc2ccccc2C(c2ccccc2)C1)c1ccc2c(c1)OCCO2` (centres undefined): the inhibition was 24.4%. `CC(C)(C)C1=CC(=O)C(=O)C(C(C)(C)C)=C1`: the inhibition is 12.5%. In the case of `N=c1ccn(Cc2ccc(Cl)cc2Cl)cc1`, the inhibition is 38%. The same measure for `COc1ccc(CNCCC(c2ccc(F)cc2)c2ccc(OC)cc2)cc1` (centres undefined): 61.4% (active); for `COc1ccc(-c2noc(CCC(=O)N3CCC(C)CC3)n2)cc1`: 47.6%; for `CC(C)c1nc(SCC(=O)Nc2ccc3c(c2)OCCO3)n[nH]1`: 24.2%.

In the case of `Brc1ccc2c(c1)OCCOCCOc1cc(Br)ccc1OCCOCCOCCO2`, the inhibition is 64.6% (active). Turning to `CCCCCCCCCCCCCCCC[n+]1ccc(C(N)=O)cc1`, the inhibition is 80.4% (active). The same measure for `O=C(c1ccc(Cl)c([N+](=O)[O-])c1)N(c1ccccn1)c1ccccn1`: 23.8%; for `CCOC(=O)C(=Cc1cc(=O)c(OC)co1)C(=O)OCC`: 85.2% (active); for `CC(C)N(C)CCOC(=O)c1ccccc1Br`: 28.4%. To `CCOC(=O)C1CCN(C(=O)c2cc3cc4cc(OC)ccc4nc3o2)CC1` belongs 52% (active); to `COc1ccc(/C=C\c2onc(C)c2S(=O)(=O)N2CCC(C(=O)NCc3ccco3)CC2)cc1`, 42%.

Turning to `Cc1cc2ccccn2c1C(C[N+](=O)[O-])c1ccc(N(C)C)cc1` (centres undefined), the inhibition is 21.9%. The same measure for `COc1cc(N2C(=O)CSC2=S)cc(OC)c1OC`: 81.3% (active).

Consider `Cn1c(=O)c([N+](=O)[O-])c(-n2cnc3ccccc32)c2ccccc21`, for which the inhibition is 14.3%. To `O=C(NC(CO)Cc1ccc([N+](=O)[O-])cc1)C(Cl)Cl` (centres undefined) belongs 34.8%; to `COc1ccccc1NC1=C(N2CCCCC2)C(=O)c2ccccc2C1=O`, 81.7% (active); to `Cc1ncc(S(=O)(=O)c2ccccc2)c(-c2ccccc2Cl)n1`, 7.65%. The same measure for `CCc1cc(OCCCCNCc2ccccc2)ccc1Cl`: 44.5%; for `Clc1ccc2c(N/N=C/c3cccc(Br)c3)ccnc2c1`: 57% (active); for `Cc1ccc(NC2(C#N)C(=O)Nc3ccccc32)cc1` (centres undefined): 38.2%. The same measure for `CC(NC(=O)Nn1cnnc1)(C(F)(F)F)C(F)(F)F`: 26.3%; for `Cc1cc(C)n(C(C[N+](=O)[O-])c2ccc(Cl)cc2)n1` (centres undefined): 99.2% (active); for `O=C(/C=C\Nc1cccc(F)c1)c1cccs1`: 47.2%.

With `CC(/C=N/NC(=O)CCn1nnc2ccccc21)=C\c1ccccc1`, the inhibition is 42.8%.

On to `Cc1ccccc1N=C/C=C1\N(C)c2ccccc2C1(C)C`, for which the inhibition is 42.5%. To `C=CCNCCOc1ccc(C(C)(C)c2ccccc2)cc1` belongs 56.8% (active). Consider `COCCNC(=O)c1ccc(C)c(S(=O)(=O)Nc2ccc(C)cc2)c1`, for which the inhibition is 27.9%. For `Cc1ccc(Cn2nnnc2CN2CCC(c3nc4ccc(Cl)cc4[nH]3)CC2)cc1`, the inhibition is 31.4%. `CC(C)CN=Cc1c(O)c([N+](=O)[O-])cc2oc3c(c12)CCCC3`: the inhibition is 28.2%. The same measure for `C#C[C@]1(O)CC[C@H]2[C@@H]3CCc4cc(O)ccc4[C@H]3CC[C@@]21C`: 79.5% (active); for `CN(C)C(=N)c1n[nH]nc1SCc1ccccc1`: 27.9%.

Regarding `O=C(NCc1cccs1)c1csc2ccccc12`, the inhibition was 57.2% (active).

On to `CCCOc1ccc(C(=O)c2nc3c(n2O)CCCCC3)cc1`, for which the inhibition is 52% (active). With `Clc1ccc(OCCN2CCCCC2)cc1Cl`, the inhibition is 57.7% (active).

For the compound `COc1cc(OC)nc(-n2ncc(Br)c(Br)c2=O)n1`, the inhibition is 51.4% (active). To `O=C(c1ccc(F)cc1)c1cn(Cc2ccc(F)cc2)c2cc3c(cc2c1=O)OCCO3` belongs 44.1%.

Take `Cc1cs/c(=N\N=C\c2ccccc2)n1Cc1ccco1`: the inhibition was 54.1% (active). With `CCN(CC)C1CC(=O)N(c2cccc(C)c2)C1=O` (centres undefined), the inhibition was 58% (active). To `COc1ccc(CCn2c(C(C)C)nc3c(c(=O)c4ccccc4n3C)c2=O)cc1` belongs 28%; to `O=C(NC(Nc1nc2ccc([N+](=O)[O-])cc2s1)(C(F)(F)F)C(F)(F)F)c1ccccc1Cl`, 100% (active); to `CC(C)Cc1nnc(NC(=O)CSc2nc(N)cc(=O)[nH]2)s1`, 25.6%. For the compound `O=C(CC(O)(C(F)(F)F)C(F)(F)F)Nc1ccc(Cl)c(Cl)c1`, the inhibition was 97% (active). `Cc1ccc(F)cc1NCC(=O)Nc1ccc(Br)cc1`: the inhibition is 41.2%. To `CCCOc1ccc(OCCSc2ncccn2)cc1` belongs 50.8% (active); to `CCOc1ccc(N=c2oc3cc(O)ccc3cc2C(=O)NCC2CCCO2)cc1` (centres undefined), 33%; to `Cc1nnc(-c2ccccc2)o1`, 39.7%. On to `CC(C)Oc1ccc(OCCNC2CCCC2)cc1`, for which the inhibition was 45.6%. To `CC1CCCCN1C(=S)NCCc1ccccc1` (centres undefined) belongs 59.1% (active). To `COc1ccc(CNC(=O)CCNS(=O)(=O)c2ccc(C)cc2)cc1` belongs 43.1%; to `COc1ccc2c(c1)O/C(=C\c1sccc1C)C2=O`, 66.5% (active). To `CC(CCc1ccccc1)NC(=O)c1cc2sccc2n1C` (centres undefined) belongs 52% (active); to `O=C(CCCN1C(=O)c2ccccc2C1=O)Oc1ccc(Cl)cc1`, 31.9%; to `CCOC(=O)C1CCCN(C2CC(=O)N(c3cccc(C(F)(F)F)c3)C2=O)C1` (centres undefined), 42.8%. Take `Cc1ccc2nc(-c3ccc(NC(=O)CN(c4ccccc4C)S(C)(=O)=O)cc3)sc2c1`: the inhibition is 44.1%. Turning to `CC(C)c1ccc(N2C(=O)CC(Sc3ncn[nH]3)C2=O)cc1` (centres undefined), the inhibition was 58.9% (active). Regarding `Cc1cc(OCCN2CCCC2)cc(C(C)C)c1`, the inhibition was 53.9% (active). As for `CCCCOc1ccc(C(=O)CCN2CCCCC2)cc1`, the inhibition is 32.5%.

As for `COc1cc(/C=C2\SC(=Nc3ccc(F)cc3)N(c3ccc(F)cc3)C2=O)ccc1OCC(=O)O`, the inhibition was 31.9%.

Turning to `O=C(Oc1cccc2cccnc12)c1ccc(N2C(=O)C3C4CCC(C4)C3C2=O)cc1` (centres undefined), the inhibition was 31.9%. The same measure for `Cc1ccc(-n2c(Cl)c(Cl)nc(Cl)c2=O)cc1`: 100% (active); for `CCn1c(SCC(=O)Nc2oc(-c3ccccc3)c(-c3ccccc3)c2C#N)nnc1-c1cc(OC)cc(OC)c1`: 25.9%. For the compound `CCOC(=O)C(=O)C1=C(N2CCOCC2)/C(=C\c2ccc(F)cc2)CC1`, the inhibition is 36.2%.

Take `COc1cc(/C=N/n2cnnc2)ccc1OCc1ccc(C)cc1`: the inhibition is 48.5%. With `CNC(=O)c1nnsc1S(=O)(=O)c1ccc(Cl)cc1`, the inhibition is 73% (active). The same measure for `COc1ccc(C(=O)C2CCCN(C(=O)Cn3nc(C)cc3C)C2)cc1F` (centres undefined): 46.8%; for `O=C(Nc1ccc(Cl)cc1)C1=Cc2ccccc2OC1`: 65.8% (active).

As to `Clc1ccc2oc3c(Cl)ncnc3c2c1`, the inhibition is 29.9%. The same measure for `CCOc1cccc(N2C(=O)CC(N3CCN(c4ccc(S(=O)(=O)CC)cc4)CC3)C2=O)c1` (centres undefined): 34.4%; for `CCCSc1ccc2nc(-c3ccccc3)cn2c1`: 88.8% (active); for `OC(CNCCC1C=Nc2ccccc21)Cn1c2ccc(Cl)cc2c2cc(Cl)ccc21` (centres undefined): 53.8% (active).

Turning to `CCOc1ccc(/C=C/C(=O)c2ccccc2)cc1OC`, the inhibition is 55.5% (active). The same measure for `CCCCCOc1ccc(Br)cc1CSC(=N)N`: 59% (active).

As for `COc1ccc2cc(C(C)c3nc4ccccc4c(=O)n3N)ccc2c1` (centres undefined), the inhibition was 59.4% (active). `CC1=CC(=O)C=C(C)C1=NOS(=O)(=O)c1ccccc1`: the inhibition was 69.7% (active).

With `OC(CN1CCN(Cc2ccccc2)CC1)Cn1c2ccccc2c2ccccc21` (centres undefined), the inhibition was 56.6% (active). Take `O=[N+]([O-])c1cc2oc3c(c2c(C=NCc2ccccc2)c1O)CCCC3`: the inhibition is 42.5%. The same measure for `CCOC(=O)CSc1nnc(-c2ccccc2)c(=O)[nH]1`: 45%.

For `COc1ccc(C2=C/C(=C/c3cccnc3)C(=O)O2)cc1OC`, the inhibition is 28.8%. As to `Cc1ccc(C(=O)/C=C/c2ccc3c(c2)OCO3)o1`, the inhibition was 32.1%. In the case of `O=C(Cc1coc2cc3c(cc12)CCC3)NCC1(N2CCCCC2)CCCCC1`, the inhibition is 45%.

Turning to `O=[N+]([O-])c1ccc(N2CCN(c3ccc(Cl)nn3)CC2)c(Cl)c1`, the inhibition is 47.7%.

`CN1CCc2cccc3c2[C@@H]1Cc1ccc(O)c(O)c1-3`: the inhibition was 67% (active).

Turning to `Cc1nc(-c2ccccc2)cn2c1nc1ccccc12`, the inhibition was 59.9% (active).

As to `CCOC(=O)c1nnc(-c2ccc(C)cc2)nc1Sc1ccc(Cl)cc1`, the inhibition was 29.1%. To `CC(C)(C)c1nnc(N/N=C/c2cc(Br)ccc2O)n(N)c1=O` belongs 86.8% (active); to `O=C1c2ccccc2-c2cccc(NS(=O)(=O)c3ccc(C(F)(F)F)cc3)c21`, 36.2%. The same measure for `Cc1noc2ncc(C(=O)c3cc(F)ccc3O)cc12`: 27.6%. To `CSCCNC(C)=O` belongs 17%.

Broadly, the inhibition is the change of the read-out against control, counted positive when it falls.
